Several values for one entry are separate records, joined by “and”; a condition that tells them apart may be missing. Equal entries are not always repeated. Records with an inconclusive call do not appear. Entries that show only a call come without a potency. The source holds several records for some structures; these can differ, active in one and inactive in another. Activity calls are given as the source filed them. Calls come from the whole dose curve; as a rule, active = well fitted inhibition curve with a large enough effect; inconclusive = small, poorly fitted or top-dose-only effect; inactive = flat fitted curve, though single readings scatter. Non-standard residues stand in square brackets, D forms with d. Residues, ends and D or L forms follow the SMILES beside them. *: point of attachment. Sta = CC(C)C[C@H](N)[C@@H](O)CC(=O)O; Isovaleryl = CC(C)CC(=O)*
test system: MCC-26; assay: qHTS assay to identify novel small-molecules to repurpose for Merkel cell carcinoma treatment (AID 1296009); details: MCC and control cell lines, CellTiter-Glo viability, 72 h; series mostly up to 46 µM; activity change, negative = cytotoxicity: at the top concentration; note: nearly all actives have a fitted effect of over 60% in size
Source text: MCC is a rare and aggressive neuroendocrine skin cancer with limited treatment options. Approximately 80% of MCCs have the Merkel cell polyomavirus (MCPyV) DNA integrated into the host genome (virus-positive: VP-MCC) and viral oncogenes drive oncogenesis. The remaining MCCs are virus-negative (VN-MCC) and are caused by UV mutagenesis. To identify novel treatments for VP-MCC and/or VN-MCC we screened three VP-MCC cell lines (WAGA, MKL-1, MKL-2), three VN-MCC cell lines (MCC-13, MCC-26, UISO), and four immortalized, non-transformed control cell lines (HaCaT, HEK293T, CRL7250, NIH-3T3) against ~2,400 compounds in the NCGC Pharmaceutical Collection (NPC) and ~1,900 compounds in the Mechanism Interrogation PlatE (MiPE). Using cell viability as a readout (CellTiter-Glo assay) we found both overlapping and distinct drugs that can be repurposed for the treatment of VP-MCC and VN-MCC.
A high-throughput screen was conducted in 1536-well white flat bottom plates (Corning) on a Kalypsys robotic system. Cell lines WAGA, MKL-1, MKL-2, MCC-13, MCC-26, UISO, HaCaT, HEK293T, CRL7250, and NIH-3T3 were screened against 2 small molecule annotated drug libraries NPC and MIPE in dose response (8 and 11 pt. respectively) measuring cell viability after 72 hours of incubation. […] A 1,536 pintool (Kalypsys) was used to transfer 23 nL of compound in DMSO to the 1,536-well assay plates. After 72 hr incubation at 37 degree celsius, 2.5 uL of CellTiter-Glo (Promega) was dispensed into each well using a BiorapTR. Plates were incubated at room temperature for 10 min, transferred to a ViewLux (PerkinElmer) and the luminescence was recorded using an exposure time of 2 seconds. Relative luminescence units (RLUs) were normalized to in-plate controls (no cells as a positive (cytotoxicity) control, DMSO as negative control) and the normalized data was processed using NCATS in-house software.
Potency is the fitted concentration of half-maximal effect.

SMILES	activity change, negative = cytotoxicity	Potency
CN(C)CCCC1(c2ccc(F)cc2)OCc2cc(C#N)ccc21 (stereo not given)	-12.5% (inactive)	–
CNC[C@@H](O)[C@@H](O)[C@H](O)[C@H](O)CO	0.483% (inactive)	–
CC(C)CC(=O)N[C@H](C(=O)N[C@H](C(=O)N[C@@H](CC(C)C)[C@@H](O)CC(=O)N[C@@H](C)C(=O)N[C@@H](CC(C)C)[C@@H](O)CC(=O)O)C(C)C)C(C)C (Isovaleryl-VV[Sta]A[Sta]-OH)	-1.09% (inactive)	–
NS(=O)(=O)c1cc(C(=O)O)c(NCc2ccco2)cc1Cl	–	inactive
C[C@H](Cc1ccc(O)c(O)c1)[C@@H](C)Cc1ccc(O)c(O)c1	-0.173% (inactive)	–
O=P(O)(O)C(O)(Cn1ccnc1)P(=O)(O)O	3.44% [at 16.1 µM] (inactive)	–
C=CCc1cc(OC)c(O)c(C(=O)NCCO)c1	–	inactive
COc1cc2c(cc1OC)C1CC(=O)C(CC(C)C)CN1CC2 (stereo not given)	-4.12% (inactive)	–
CC(=O)NC[C@H]1CN(c2ccc(N3CCOCC3)c(F)c2)C(=O)O1	-4.05% (inactive)	–
CC(=O)Nc1ccc(O)cc1	–	inactive
CN(C)c1ccc(O)c2c1C[C@H]1C[C@H]3[C@H](N(C)C)C(=O)C(C(N)=O)=C(O)[C@@]3(O)C(=O)C1=C2O	–	inactive
CN(C)CCc1c[nH]c2ccc(Cn3cncn3)cc12	0.445% (inactive)	–
NNc1nncc2ccccc12	–	inactive
O=C(NC(Cc1cc(=O)[nH]c2ccccc12)C(=O)O)c1ccc(Cl)cc1 (stereo not given)	–	inactive
CC(C)C[C@H](NC(=O)[C@H](Cc1ccccc1)NC(=O)c1cnccn1)B(O)O	–	37.6 nM (active)
NC(=O)Cc1cccc(C(=O)c2ccccc2)c1N	–	inactive
Cc1cccc(C#Cc2ccccc2)n1	-3.14% (inactive)	–
Nc1ncn([C@H]2C[C@H](O)[C@@H](CO)O2)c(=O)n1	–	inactive
CCOC(=O)c1c(C)n(C)c2ccc(O)cc12	–	inactive
O=C(O)c1cn(-c2ccc(F)cc2)c2cc(N3CCNCC3)c(F)cc2c1=O	–	inactive

SMILES	activity change, negative = cytotoxicity	Potency
O=C(CCc1ccc(O)cc1)c1c(O)cc(O)cc1O	-13.6% (inactive)	–
O=c1c(O)c(-c2ccc(O)cc2O)oc2cc(O)cc(O)c12	6.01% (inactive)	–
c1ccc2[nH]c(-c3cscn3)nc2c1	–	inactive
CC[C@]1(O)C[C@H]2CN(CCc3c([nH]c4ccccc34)[C@@](C(=O)OC)(c3cc4c(cc3OC)N(C=O)[C@H]3[C@@](O)(C(=O)OC)[C@H](OC(C)=O)[C@]5(CC)C=CCN6CC[C@]43[C@@H]65)C2)C1	–	46.9 nM (active)
Nc1nc(N)c(N=O)c(OCC2CCCCC2)n1	-7.14% (inactive)	–
CCOC(=O)C(C)Oc1cccc2c(=O)n(CC(=O)Nc3ccc4c(c3)OCCO4)ccc12 (stereo not given)	-0.0719% (inactive)	–
Cc1cccc(-c2[nH]ncc2-c2ccc3ncccc3n2)n1	7.9% (inactive)	–
CC1(C)CCC(C)(C)c2cc(NC(=O)c3ccc(C(=O)O)cc3)ccc21	–	inactive
COc1ccc2cc([C@H](C)C(=O)O)ccc2c1	–	inactive
N=C(N=C(N)N)N1CCOCC1	–	inactive
COc1cc2nc(N3CCN(C(=O)C4CCCO4)CC3)nc(N)c2cc1OC (stereo not given)	–	inactive
CC(C)c1ccc2oc3nc(N)c(C(=O)O)cc3c(=O)c2c1	–	inactive
O=C(O)c1cccc(-c2noc(-c3ccccc3F)n2)c1	–	inactive
O=C(NCCO[N+](=O)[O-])c1cccnc1	–	inactive
O=C(NCC1CCCCN1)c1cc(OCC(F)(F)F)ccc1OCC(F)(F)F (stereo not given)	–	inactive
CCOc1cc(CC(=O)N[C@@H](CC(C)C)c2ccccc2N2CCCCC2)ccc1C(=O)O	-4.23% (inactive)	–
O=Nc1c(-c2c(O)[nH]c3cc(Br)ccc23)[nH]c2ccccc12	–	16600 nM (active)
COC(=O)C1=C(C)NC(C)=C(C(=O)OCCCN2CCC(c3ccccc3)(c3ccccc3)CC2)C1c1cccc([N+](=O)[O-])c1 (stereo not given)	–	inactive and 23.7 µM (active)
CCC[C@@H]1C[C@@H](C(=O)N[C@@H]([C@H]2O[C@H](SC)[C@H](O)[C@@H](O)[C@H]2O)[C@@H](C)O)N(C)C1	–	inactive
COc1ccc(C2(C#N)CCC(C(=O)O)CC2)cc1OC1CCCC1 (stereo not given)	-4.54% (inactive)	–
